About 2,000 (36%) of roughly 5,500 compounds were called active. Roughly 18% stayed inconclusive and do not appear here. Rule as the data show it: active = normalized growth mostly below about 0.91 (no sharp cut-off); inconclusive = no clear call, values can overlap the other calls; inactive = mostly above about 0.92. This is one part of the list.
Assay: chemical genetic growth profiling, strain panel (AID 1159580);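 also: tested at 20 µM; growth read once vehicle control cultures reached saturation at 30 °C; 1 = growth at the plate median or of vehicle wells; lower values mean less growth of the strain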
Conditions: growth OD

Measured: normalized growth

O=C(O)c1cc(=O)c2cc(Cl)ccc2[nH]1
inactive: S. cerevisiae deletion strains, locus YAL013W, strain DEP1, active compounds read low 0.985 | S. cerevisiae deletion strains, locus YBR021W, strain FUR4, active compounds read low 1.03 | S. cerevisiae deletion strains, locus YBR229C, strain ROT2, active compounds read low 1.01 | S. cerevisiae deletion strains, locus YCL029C, strain bik1, active compounds read low 1.01 | S. cerevisiae deletion strains, locus YDL035C, strain GPR1, active compounds read low 1 | S. cerevisiae deletion strains, locus YDL074C, strain BRE1, active compounds read low 0.972 | S. cerevisiae deletion strains, locus YDL101C, strain DUN1, active compounds read low 1 | S. cerevisiae deletion strains, locus YDL134C, strain PPH21, active compounds read low 1 | S. cerevisiae deletion strains, locus YDL185W, strain tfp1, active compounds read low 1 | S. cerevisiae deletion strains, locus YDL192W, strain arf1, active compounds read low 1.01 | S. cerevisiae deletion strains, locus YDR101C, strain arx1, active compounds read low 1.01 | S. cerevisiae deletion strains, locus YDR150W, strain NUM1, active compounds read low 1.01 | S. cerevisiae deletion strains, locus YDR162C, strain NBP2, active compounds read low 0.988 | S. cerevisiae deletion strains, locus YDR318W, strain mcm21, active compounds read low 1.03 | S. cerevisiae deletion strains, locus YDR388W, active compounds read low 1.01 | S. cerevisiae deletion strains, locus YDR502C, strain sam2, active compounds read low 1 | S. cerevisiae deletion strains, locus YEL061C, strain CIN8, active compounds read low 1 | S. cerevisiae deletion strains, locus YER110C, active compounds read low 1 | S. cerevisiae deletion strains, locus YER155C, strain BEM2, active compounds read low 0.995 | S. cerevisiae deletion strains, locus YER167W, strain BCK2, active compounds read low 1.02 | S. cerevisiae deletion strains, locus YGL078C, strain dbp3, active compounds read low 1 | S. cerevisiae deletion strains, locus YGL086W, strain mad1, active compounds read low 1.01 | S. cerevisiae deletion strains, locus YGL248W, strain PDE1, active compounds read low 1.02 | S. cerevisiae deletion strains, locus YGR078C, strain PAC10, active compounds read low 0.995 | S. cerevisiae deletion strains, locus YGR135W, strain pre9, active compounds read low 0.994 | S. cerevisiae deletion strains, locus YGR229C, strain SMI1, active compounds read low 0.972 | S. cerevisiae deletion strains, locus YGR252W, strain gcn5, active compounds read low 1.04 | S. cerevisiae deletion strains, locus YHR030C, strain SLT2, active compounds read low 1 | S. cerevisiae deletion strains, locus YHR079C, strain IRE1 (second series), active compounds read low 1.02 | S. cerevisiae deletion strains, locus YHR094C, strain hxt1, active compounds read low 1.01 | S. cerevisiae deletion strains, locus YHR129C, strain ARP1, active compounds read low 1.02 | S. cerevisiae deletion strains, locus YHR200W, strain rpn10, active compounds read low 1.01 | S. cerevisiae deletion strains, locus YIL066C, strain RNR3, active compounds read low 0.997 | S. cerevisiae deletion strains, locus YIL073C, strain SPO22, active compounds read low 1.08 | S. cerevisiae deletion strains, locus YIL125W, strain kgd1, active compounds read low 1.01 | S. cerevisiae deletion strains, locus YIR030C, strain dcg1, active compounds read low 1.01 | S. cerevisiae deletion strains, locus YJL095W, strain BCK1, active compounds read low 0.994 | S. cerevisiae deletion strains, locus YJL134W, strain LCB3, active compounds read low 1.01 | S. cerevisiae deletion strains, locus YJL168C, strain set2, active compounds read low 1 | S. cerevisiae deletion strains, locus YJL187C, strain SWE1 (second series), active compounds read low 1.01 | S. cerevisiae deletion strains, locus YJR043C, strain POL32, active compounds read low 1.01 | S. cerevisiae deletion strains, locus YJR075W, strain HOC1, active compounds read low 0.983 | S. cerevisiae deletion strains, locus YKL009W, strain mrt4, active compounds read low 1.03 | S. cerevisiae deletion strains, locus YKL068W, active compounds read low 0.996 | S. cerevisiae deletion strains, locus YKL085W, strain MDH1 (second series), active compounds read low 1.02 | S. cerevisiae deletion strains, locus YKL085W, strain MDH1, active compounds read low 1.02 | S. cerevisiae deletion strains, locus YKL190W, strain CNB1, active compounds read low 1 | S. cerevisiae deletion strains, locus YKR001C, strain vps1, active compounds read low 1.01 | S. cerevisiae deletion strains, locus YLR039C, strain RIC1, active compounds read low 1.02 | S. cerevisiae deletion strains, locus YLR058C, strain SHM2, active compounds read low 1.01 | S. cerevisiae deletion strains, locus YLR102C, strain apc9, active compounds read low 1.01 | S. cerevisiae deletion strains, locus YLR262C, strain YPT6, active compounds read low 1.01 | S. cerevisiae deletion strains, locus YLR268W, strain sec22, active compounds read low 1.01 | S. cerevisiae deletion strains, locus YLR330W, strain CHS5, active compounds read low 1 | S. cerevisiae deletion strains, locus YLR342W, strain FKS1 (second series), active compounds read low 1.08 | S. cerevisiae deletion strains, locus YLR371W, strain rom2, active compounds read low 1.02 | S. cerevisiae deletion strains, locus YLR418C, strain cdc73, active compounds read low 0.984 | S. cerevisiae deletion strains, locus YML016C, strain PPZ1, active compounds read low 1 | S. cerevisiae deletion strains, locus YML032C, strain rad52, active compounds read low 1.02 | S. cerevisiae deletion strains, locus YML124C, strain tub3, active compounds read low 1 | S. cerevisiae deletion strains, locus YMR078C, strain ctf18, active compounds read low 1.02 | S. cerevisiae deletion strains, locus YMR223W, strain ubp8, active compounds read low 1.03 | S. cerevisiae deletion strains, locus YMR263W, strain SAP30, active compounds read low 1 | S. cerevisiae deletion strains, locus YMR307W, strain GAS1, active compounds read low 1.03 | S. cerevisiae deletion strains, locus YNL067W, strain RPL9B, active compounds read low 0.994 | S. cerevisiae deletion strains, locus YNL128W, strain TEP1, active compounds read low 0.951 | S. cerevisiae deletion strains, locus YNL153C, strain GIM3, active compounds read low 0.999 | S. cerevisiae deletion strains, locus YNL233W, strain BNI4, active compounds read low 1.01 | S. cerevisiae deletion strains, locus YNL250W, strain rad50, active compounds read low 1.01 | S. cerevisiae deletion strains, locus YNL271C, strain bni1, active compounds read low 1 | S. cerevisiae deletion strains, locus YNL298W, strain CLA4, active compounds read low 1.01 | S. cerevisiae deletion strains, locus YNL307C, strain MCK1, active compounds read low 1.03 | S. cerevisiae deletion strains, locus YNL322C, strain KRE1, active compounds read low 0.998 | S. cerevisiae deletion strains, locus YNR052C, strain pop2, active compounds read low 1.01 | S. cerevisiae deletion strains, locus YOL006C, strain TOP1, active compounds read low 1.03 | S. cerevisiae deletion strains, locus YOL012C, strain htz1 1.31 | S. cerevisiae deletion strains, locus YOL147C, strain pex11, active compounds read low 1.01 | S. cerevisiae deletion strains, locus YOR061W, strain CKA2, active compounds read low 1 | S. cerevisiae deletion strains, locus YOR069W, strain VPS5, active compounds read low 1.01 | S. cerevisiae deletion strains, locus YOR136W, strain idh2, active compounds read low 1.01 | S. cerevisiae deletion strains, locus YOR144C, strain elg1, active compounds read low 1 | S. cerevisiae deletion strains, locus YOR184W, strain ser1, active compounds read low 1.06 | S. cerevisiae deletion strains, locus YOR316C, strain cot1, active compounds read low 1.01 | S. cerevisiae deletion strains, locus YPL055C, strain LGE1, active compounds read low 0.967 | S. cerevisiae deletion strains, locus YPL241C, strain CIN2, active compounds read low 1 | S. cerevisiae deletion strains, locus YPR119W, strain clb2, active compounds read low 1 | S. cerevisiae deletion strains, locus YPR141C, strain kar3, active compounds read low 1.01 | S. cerevisiae deletion strains, locus YPR163C, strain tif3, active compounds read low 1.01 | S. cerevisiae deletion strains, locus YPR167C, strain met16, active compounds read low 1 | S. cerevisiae deletion strains, strain wtn01, active compounds read low 1.01 | S. cerevisiae strains, strain wild type, active compounds read low 0.988

— PubChem BioAssay AID1159580 (chemical genetic matrix, 2015)
